# The sample as a whole holds a higher share of the strongest signals than the screen did.
# B1: Wzz (Escherichia coli) (protein)
# chain: MRTWKFPSVRVMMRVENNNVSGQNHDPEQIDLIDLLVQLWRGKMTIIISVIVAIVLAIGYLAVAKEKWTSTAIITQPDVGQIAGYNNAMNVIYGQAAPKVSDLQETLIGRFSSAFSALAETLDNQEEPEKLTIEPSVKNQQLPLTVSYVGQTAEGAQMKLAQYIQQVDDKVNQELEKDLKDNIALGRKNLQDSLRTQEVVAQEQKDLRIRQIQEALQYANQAQVTKPQIQQTGEDITQDTLFLLGSEALESMIKHEATRPLVFSSNYYQTRQNLLDIDNLDVDKLDIHAYLYVMKPTLPIRRDSPKKAITLILAVLLGGMVGAGIVLGRNALRNYNAK
# How the values were obtained:
# Assay in all cases: glycan array binding signal (z-score within array); higher = stronger binding
# Conditions in all cases: glycan notation: IUPAC condensed, linker removed
# [1] = target: Fuc(a1-2)Gal(b1-3)GalNAc(a1-3)[Fuc(a1-2)]Gal(b1-4)Glc
# Summary of the method: (§1)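 The Consortium for Functional Glycomics database supplied 3228 glycan arrays, of which those lacking an available protein sequence were dropped. The binding signal, a within-array Z-score, was averaged across arrays of the same protein sequence and across linkers. Negative scores can be read as non-binding.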
# [2] = target: Fuc(a1-2)Gal(b1-3)GlcNAc(b1-3)GalNAc
# Summary of the method: as §1
# [3] = target: Fuc(a1-2)Gal(b1-3)[Fuc(a1-4)]GlcNAc(b1-2)Man(a1-3)[Fuc(a1-2)Gal(b1-3)[Fuc(a1-4)]GlcNAc(b1-2)Man(a1-3)]Man(b1-4)GlcNAc(b1-4)GlcNAc
# Summary of the method: as §1
# [4] = target: Fuc(a1-2)Gal6S(b1-3)GlcNAc6S
# Summary of the method: as §1
# [5] = target: Fuc(a1-2)[Gal(a1-3)]Gal(b1-4)Glc
# Summary of the method: as §1
# [6] = target: Fuc(a1-2)[Gal(a1-3)]Gal(b1-4)GlcNAc(b1-2)Man(a1-3)[Fuc(a1-2)[Gal(a1-3)]Gal(b1-4)GlcNAc(b1-2)Man(a1-6)]Man(b1-4)GlcNAc(b1-4)[Fuc(a1-6)]GlcNAc
# Summary of the method: as §1
# [7] = target: Fuc(a1-2)[Gal(a1-3)]Gal(b1-4)GlcNAc(b1-3)[Fuc(a1-2)[Gal(a1-3)]Gal(b1-4)GlcNAc(b1-6)]GalNAc
# Summary of the method: as §1
# [8] = target: Fuc(a1-2)[Gal(a1-3)]Gal(b1-4)[Fuc(a1-3)]GlcNAc(b1-3)GalNAc
# Summary of the method: as §1
# [9] = target: Fuc(a1-2)[GalNAc(a1-3)]Gal(b1-3)GalNAc(a1-3)[Fuc(a1-2)]Gal(b1-4)GlcNAc
# Summary of the method: as §1
# [10] = target: Fuc(a1-2)[GalNAc(a1-3)]Gal(b1-3)GlcNAc(b1-2)Man(a1-3)[Fuc(a1-2)[GalNAc(a1-3)]Gal(b1-3)GlcNAc(b1-2)Man(a1-6)]Man(b1-4)GlcNAc(b1-4)GlcNAc
# Summary of the method: as §1
# [11] = target: Fuc(a1-2)[GalNAc(a1-3)]Gal(b1-4)[Fuc(a1-3)]GlcNAc(b1-3)GalNAc
# Summary of the method: as §1
# [12] = target: Fuc(a1-3)[Gal(b1-4)]Glc6S
# Summary of the method: as §1
# [13] = target: Fuc(a1-3)[Gal3S(b1-4)]Glc
# Summary of the method: as §1
# Fuc(b1-3)GlcNAc = target: Fuc(b1-3)GlcNAc
# Summary of the method: as §1
# [14] = target: Gal(a1-4)Gal(b1-4)GlcNAc(b1-3)Gal(b1-4)Glc
# Summary of the method: as §1
# [15] = target: Gal(b1-3)GlcNAc(b1-2)Man(a1-3)[Gal(b1-3)GlcNAc(b1-2)Man(a1-6)]Man(b1-4)GlcNAc(b1-4)GlcNAc
# Summary of the method: as §1
# [16] = target: Gal(b1-3)[Fuc(a1-4)]GlcNAc(b1-2)Man
# Summary of the method: as §1
# [17] = target: Gal(b1-4)GlcNAc(b1-2)Man(a1-3)[Gal(b1-4)GlcNAc(b1-2)Man(a1-6)][GlcNAc(b1-4)]Man(b1-4)GlcNAc(b1-4)[Fuc(a1-6)]GlcNAc
# Summary of the method: as §1
# [18] = target: Gal3S(b1-4)[Fuc(a1-3)]GlcNAc6S
# Summary of the method: as §1
# Gal3S6S(b1-4)GlcNAc = target: Gal3S6S(b1-4)GlcNAc
# Summary of the method: as §1
# Gal3S6S(b1-4)GlcNAc6S = target: Gal3S6S(b1-4)GlcNAc6S
# Summary of the method: as §1
# Gal4S(b1-4)GlcNAc = target: Gal4S(b1-4)GlcNAc
# Summary of the method: as §1
# Gal6S(b1-4)GlcNAc6S = target: Gal6S(b1-4)GlcNAc6S
# Summary of the method: as §1
# GalNAc(a1-3)Gal = target: GalNAc(a1-3)Gal
# Summary of the method: as §1
# [19] = target: GalNAc(b1-4)GlcNAc(b1-3)GalNAc(b1-4)GlcNAc
# Summary of the method: as §1
# GalNAc4S6S(b1-4)GlcNAc = target: GalNAc4S6S(b1-4)GlcNAc
# Summary of the method: as §1
# [20] = target: GlcNAc(b1-2)Gal(b1-3)GalNAc
# Summary of the method: as §1
# GlcNAc(b1-3)Fuc = target: GlcNAc(b1-3)Fuc
# Summary of the method: as §1
# [21] = target: GlcNAc(b1-3)Gal(b1-4)GlcNAc(b1-2)Man(a1-3)[GlcNAc(b1-3)Gal(b1-4)GlcNAc(b1-2)Man(a1-6)]Man(b1-4)GlcNAc(b1-4)GlcNAc
# Summary of the method: as §1
# [22] = target: GlcNAc(b1-3)Gal(b1-4)GlcNAc(b1-3)Gal(b1-4)GlcNAc(b1-2)[GlcNAc(b1-3)Gal(b1-4)GlcNAc(b1-3)Gal(b1-4)GlcNAc(b1-6)]Man(a1-6)[GlcNAc(b1-3)Gal(b1-4)GlcNAc(b1-3)Gal(b1-4)GlcNAc(b1-2)Man(a1-3)]Man(b1-4)GlcNAc(b1-4)[Fuc(a1-6)]GlcNAc
# Summary of the method: as §1
# [23] = target: GlcNAc(b1-3)Gal(b1-4)GlcNAc(b1-3)Gal(b1-4)GlcNAc(b1-3)GalNAc
# Summary of the method: as §1
# [24] = target: GlcNAc(b1-3)Gal(b1-4)GlcNAc(b1-6)[GlcNAc(b1-3)Gal(b1-3)]GalNAc
# Summary of the method: as §1
# [25] = target: GlcNAc6S(b1-3)Gal(b1-4)GlcNAc
# Summary of the method: as §1
# Man(a1-2)Man(a1-3)Man = target: Man(a1-2)Man(a1-3)Man
# Summary of the method: as §1
# [26] = target: Neu5Ac(a2-3)Gal(b1-4)GlcNAc(b1-2)Man
# Summary of the method: as §1
# [27] = target: Neu5Ac(a2-3)Gal(b1-4)GlcNAc(b1-6)[Gal(b1-3)]GalNAc
# Summary of the method: as §1
# [28] = target: Neu5Ac(a2-3)Gal(b1-4)[Fuc(a1-3)]GlcNAc(b1-3)Gal(b1-4)[Fuc(a1-3)]GlcNAc(b1-3)Gal(b1-4)[Fuc(a1-3)]GlcNAc
# Summary of the method: as §1
# [29] = target: Neu5Ac(a2-3)[GalNAc(b1-4)]Gal(b1-4)Glc
# Summary of the method: as §1
# [30] = target: Neu5Ac(a2-6)Gal(b1-4)GlcNAc(b1-2)Man(a1-3)[GlcNAc(b1-2)Man(a1-6)]Man(b1-4)GlcNAc(b1-4)GlcNAc
# Summary of the method: as §1
# [31] = target: Neu5Ac(a2-6)Gal(b1-4)GlcNAc(b1-2)Man(a1-6)Man(b1-4)GlcNAc(b1-4)GlcNAc
# Summary of the method: as §1
# [32] = target: Neu5Ac(a2-6)Gal(b1-4)GlcNAc(b1-2)Man(a1-6)[Man(a1-3)]Man(b1-4)GlcNAc(b1-4)GlcNAc
# Summary of the method: as §1
# [33] = target: Neu5Ac(a2-6)Gal(b1-4)GlcNAc(b1-6)[Gal(b1-3)GlcNAc(b1-3)]Gal(b1-4)Glc
# Summary of the method: as §1
# [34] = target: Neu5Ac(a2-6)GlcNAc(b1-4)GlcNAc
# Summary of the method: as §1
# [35] = target: Neu5Ac(a2-8)Neu5Ac(a2-3)[GalNAc(b1-4)]Gal(b1-4)Glc
# Summary of the method: as §1
# [36] = target: Neu5Ac9Ac(a2-6)Gal(b1-4)GlcNAc
# Summary of the method: as §1
binder,measurement,setting,value
B1,glycan array binding signal (z-score),[1],0.119
same,glycan array binding signal (z-score),[2],-0.55
same,glycan array binding signal (z-score),[3],0.002
same,glycan array binding signal (z-score),[4],2.91
same,glycan array binding signal (z-score),[5],0.055
same,glycan array binding signal (z-score),[6],-0.233
same,glycan array binding signal (z-score),[7],0.857
same,glycan array binding signal (z-score),[8],1.59
same,glycan array binding signal (z-score),[9],1.11
same,glycan array binding signal (z-score),[10],-0.965
same,glycan array binding signal (z-score),[11],0.633
same,glycan array binding signal (z-score),[12],1.46
same,glycan array binding signal (z-score),[13],-0.538
same,glycan array binding signal (z-score),Fuc(b1-3)GlcNAc,0.034
same,glycan array binding signal (z-score),[14],0.032
same,glycan array binding signal (z-score),[15],1.41
same,glycan array binding signal (z-score),[16],2.68
same,glycan array binding signal (z-score),[17],-0.511
same,glycan array binding signal (z-score),[18],2.08
same,glycan array binding signal (z-score),Gal3S6S(b1-4)GlcNAc,0.861
same,glycan array binding signal (z-score),Gal3S6S(b1-4)GlcNAc6S,16.9
same,glycan array binding signal (z-score),Gal4S(b1-4)GlcNAc,-0.728
same,glycan array binding signal (z-score),Gal6S(b1-4)GlcNAc6S,4.99
same,glycan array binding signal (z-score),GalNAc(a1-3)Gal,-0.563
same,glycan array binding signal (z-score),[19],-0.667
same,glycan array binding signal (z-score),GalNAc4S6S(b1-4)GlcNAc,5.1
same,glycan array binding signal (z-score),[20],-0.1
same,glycan array binding signal (z-score),GlcNAc(b1-3)Fuc,0.1
same,glycan array binding signal (z-score),[21],-0.684
same,glycan array binding signal (z-score),[22],-0.222
same,glycan array binding signal (z-score),[23],0.801
same,glycan array binding signal (z-score),[24],-0.084
same,glycan array binding signal (z-score),[25],0.081
same,glycan array binding signal (z-score),Man(a1-2)Man(a1-3)Man,-0.72
same,glycan array binding signal (z-score),[26],2.37
same,glycan array binding signal (z-score),[27],-0.035
same,glycan array binding signal (z-score),[28],-1.71
same,glycan array binding signal (z-score),[29],-0.397
same,glycan array binding signal (z-score),[30],1.21
same,glycan array binding signal (z-score),[31],2.29
same,glycan array binding signal (z-score),[32],1.66
same,glycan array binding signal (z-score),[33],-0.436
same,glycan array binding signal (z-score),[34],0.29
same,glycan array binding signal (z-score),[35],1.61
same,glycan array binding signal (z-score),[36],-0.542

# From the supplement of paper PMC8728848
